# Measured values reported in PubChem BioAssay (NCATS).
# Inconclusive results are not listed. Unmarked numbers belong to inactive results. Active and inactive are the calls of the source. The call rests on the fitted dose curve; in most records, active means well fitted inhibition curve with a large enough effect; inconclusive means small, poorly fitted or top-dose-only effect; inactive means flat fitted curve, though single readings scatter.
# Key:
# [1] = system: CRL-7250; experiment: Cytotoxic Profiling of Annotated Libraries Using Quantitative High-Throughput Screening (AID 1296008); conditions: Five cell lines viability, CellTiter-Glo ATP luminescence, 48-72 h; max response: hits give low values; on max response: on the % scale 0 is the no-effect control and ±100 the full control effect
# Method in brief: (§1)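 Cytotoxicity was measured as CellTiter-Glo ATP luminescence, read after 10 min at room temperature. Compound treatment of the cells lasted 48 or 72 hr at 37 degrees Celsius in a qHTS format.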
# [2] = system: HEK293; experiment: as above; conditions: Five cell lines viability, CellTiter-Glo ATP luminescence, 48-72 h; max response: hits give low values
# Method in brief: as §1
# [3] = system: HaCat; experiment: as above; conditions: Five cell lines viability, CellTiter-Glo ATP luminescence, 48-72 h; max response: hits give low values
# Method in brief: as §1
# [4] = system: KB-3-1; experiment: as above; conditions: Five cell lines viability, CellTiter-Glo ATP luminescence, 48-72 h; max response: hits give low values
# Method in brief: as §1
# [5] = system: W2; experiment: qHTS profiling for inhibitors of Plasmodium falciparum proliferation (AID 504749); conditions: P. falciparum in erythrocytes, SYBR Green DNA, 72 h; series mostly up to 28.7 µM
# Method in brief: (§2)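 In a 72 h erythrocytic culture (37 C, humidified, 5% CO2) at 2.5% hematocrit and 0.3% starting parasitemia, compounds were tested; SYBR Green I in detergent lysis buffer stained parasite DNA overnight.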
# [6] = system: SC27B; experiment: as above; conditions: P. falciparum in erythrocytes, SYBR Green DNA, 72 h; series mostly up to 28.7 µM
# Method in brief: as §2
# [7] = system: TAB109; experiment: as above; conditions: P. falciparum in erythrocytes, SYBR Green DNA, 72 h; series mostly up to 28.7 µM
# Method in brief: as §2
# [8] = system: TAB113; experiment: as above; conditions: P. falciparum in erythrocytes, SYBR Green DNA, 72 h; series mostly up to 28.7 µM
# Method in brief: as §2
# [9] = system: TAB165; experiment: as above; conditions: P. falciparum in erythrocytes, SYBR Green DNA, 72 h; series mostly up to 28.7 µM
# Method in brief: as §2
# [10] = system: PC49; experiment: as above; conditions: P. falciparum in erythrocytes, SYBR Green DNA, 72 h; series mostly up to 28.7 µM
# Method in brief: as §2
# Further: nearly all actives have a fitted effect of over 60% in size.
# Potency means the concentration at half of the fitted maximal effect.
compound,measurement,setting,value
CN(CC1(C)CCCO1)S(=O)(=O)c1ccc(Cl)c(S(N)(=O)=O)c1 (configuration not stated),max response,[1],1.85%
same,max response,[2],-6.48%
same,max response,[3],-20.1%
same,outcome,[4],inactive
CN1CCC(=C2c3ccccc3CCc3cccnc32)CC1,max response,[1],3.77%
same,max response,[2],2.67%
same,outcome,[3],inactive
same,max response,[4],-10.8%
O=C(O)Cc1ccc(OCCNC[C@H](O)c2ccccc2)cc1,outcome,[1],inactive
same,max response,[2],-3.07%
same,max response,[3],2.67%
same,max response,[4],-1.64%
COc1cc(NS(=O)(=O)c2ccc(N)cc2)nc(C)n1,max response,[1],-6.73%
same,outcome,[2],inactive
same,max response,[3],-7.5%
same,outcome,[4],inactive
C[C@H]1NCc2cc(-c3ccc4c(=O)c(C(=O)O)cn(C5CC5)c4c3OC(F)F)ccc21,max response,[1],-16.7%
same,max response,[2],-17.6%
same,max response,[3],-3.8%
same,max response,[4],-9.83%
COc1cc(C(=O)NC2CCCNC2)cc(OC)c1OC (configuration not stated),max response,[1],1.65%
same,max response,[2],-8.29%
same,outcome,[3],inactive
same,max response,[4],-17.2%
C1N2CN3CN1CN(C2)C3,outcome,[1],inactive
same,outcome,[2],inactive
same,max response,[3],-1.63%
same,max response,[4],-1.26%
CCCCCC[C@@H](CCC)C(=O)O,max response,[1],-4.37%
same,outcome,[2],inactive
same,outcome,[3],inactive
same,max response,[4],-12.3%
CCCCC(CC)COC(=O)c1ccccc1C(=O)O (configuration not stated),max response,[1],-9.5%
same,outcome,[2],inactive
same,max response,[3],-1.62%
same,max response,[4],-15.1%
N[C@@H](Cn1ccc(=O)c(O)c1)C(=O)O,max response,[1],-0.877%
same,max response,[2],-0.669%
same,outcome,[3],inactive
same,max response,[4],7.53%
CC(=O)OCC[N+](C)(C)C,max response,[1],-0.18%
same,outcome,[2],inactive
same,max response,[3],-14.7%
same,max response,[4],2.39%
O=C(O)/C=C(\CC(=O)O)C(=O)O,max response,[1],4.3%
same,outcome,[2],inactive
same,outcome,[3],inactive
same,max response,[4],-12.2%
CC(=O)CC/C=C(\C)CC/C=C(\C)CC/C=C(\C)CCC=C(C)C,outcome,[1],inactive
same,outcome,[2],inactive
same,max response,[3],-9.87%
same,max response,[4],-13.4%
CC(C)(C)C(O)/C=C/c1ccc2c(c1)OCO2 (configuration not stated),outcome,[1],inactive
same,max response,[2],0.172%
same,max response,[3],-0.175%
same,max response,[4],-0.272%
Oc1ccc(CCNCCCCCCNCCc2ccccc2)cc1O,max response,[1],-8.57%
same,Potency,[2],23.7 µM (active)
same,outcome,[3],inactive
same,max response,[4],-20.6%
CC(C)C(C)(C)C(C)(C)C(C)(C)S,max response,[1],-4.15%
same,max response,[2],-4.55%
same,max response,[3],4.37%
same,max response,[4],-15.8%
O=C(O)c1[nH]n(-c2ccc(S(=O)(=O)O)cc2)c(=O)c1N=Nc1ccc(S(=O)(=O)O)cc1,max response,[1],0.833%
same,max response,[2],1.51%
same,outcome,[3],inactive
same,max response,[4],3.04%
O=C(OCC(COC(=O)c1cccnc1)(COC(=O)c1cccnc1)COC(=O)c1cccnc1)c1cccnc1,outcome,[1],inactive
same,max response,[2],-3.93%
same,outcome,[3],inactive
same,max response,[4],-20.2%
CCCCCC1Nc2cc(C(F)(F)F)c(S(N)(=O)=O)cc2S(=O)(=O)N1 (configuration not stated),max response,[1],-8.64%
same,max response,[2],-4.59%
same,max response,[3],-13.3%
same,max response,[4],-12.8%
C[C@@H](C1=C(CCN(C)C)Cc2ccccc21)c1ccccn1,outcome,[1],inactive
same,max response,[2],-25.1%
same,outcome,[3],inactive
same,max response,[4],-6.09%
O=C(O)c1ccccc1S,max response,[1],-0.928%
same,max response,[2],0.0683%
same,max response,[3],1.95%
same,max response,[4],-5.69%
CN1C(=O)c2ccccc2C1=O,max response,[1],3.83%
same,max response,[2],-4.39%
same,max response,[3],-13.2%
same,max response,[4],-21%
CC(=O)OCC(=O)[C@@]1(O)[C@H](OC(C)=O)C[C@H]2[C@@H]3CCC4=CC(=O)C=C[C@]4(C)[C@@]3(F)[C@@H](O)C[C@@]21C,outcome,[1],inactive
same,outcome,[2],inactive
same,outcome,[3],inactive
same,max response,[4],1.08%
CCCCCOc1ccc(C2SC(=O)NC2=O)cc1OCC (configuration not stated),max response,[1],-3.49%
same,max response,[2],3.99%
same,outcome,[3],inactive
same,outcome,[4],inactive
CCCC(=O)O[C@]1(C(=O)COC(=O)CC)CC[C@H]2[C@@H]3CCC4=CC(=O)CC[C@]4(C)[C@H]3[C@@H](O)C[C@@]21C,max response,[1],1.61%
same,max response,[2],3.26%
same,outcome,[3],inactive
same,max response,[4],-1.68%
CCOC(=O)NNc1nncc2ccccc12,max response,[1],-0.257%
same,max response,[2],-5.42%
same,outcome,[3],inactive
same,max response,[4],-9.29%
Cn1cc(S(C)=O)c(=O)c2ccc(F)cc21 (configuration not stated),max response,[1],-2.16%
same,max response,[2],-2.1%
same,max response,[3],-31%
same,max response,[4],2.67%
CCC(=O)O[C@H]1[C@H](O[C@@H]2[C@@H](C)[C@H](O[C@H]3C[C@@](C)(OC)[C@@H](O)[C@H](C)O3)[C@@H](C)C(=O)O[C@H](CC)[C@@](C)(O)[C@H](O)[C@@H](C)C(=O)[C@H](C)C[C@@]2(C)O)O[C@H](C)C[C@@H]1N(C)C,max response,[1],0.377%
same,outcome,[2],inactive
same,max response,[3],0.29%
same,max response,[4],2.69%
N[C@@H](Cc1cc(I)c(O)c(I)c1)C(=O)O,max response,[1],1.61%
same,max response,[2],-5.41%
same,max response,[3],4.36%
same,max response,[4],-0.833%
COC(=O)C1=CO[C@@H](O)[C@@H]2C(CO)=CC[C@H]12,max response,[1],0.169%
same,max response,[2],-25.4%
same,max response,[3],-1.37%
same,max response,[4],-12.1%
OCCc1ccccc1,max response,[1],4.7%
same,max response,[2],-1.38%
same,max response,[3],-14.1%
same,max response,[4],-8.71%
Cc1ccccc1N1CCN(CCc2nnc3n2CCCC3)CC1,max response,[1],-7.88%
same,outcome,[2],inactive
same,max response,[3],-11.8%
same,max response,[4],-5.62%
CO[C@]1(NC(=O)CSC(F)F)C(=O)N2C(C(=O)O)=C(CSc3nnnn3CCO)CO[C@H]21,max response,[1],-1.31%
same,max response,[2],-23.2%
same,max response,[3],4.33%
same,outcome,[4],inactive
CC(=O)OCC(=O)Nc1cc(C#N)cc(NC(=O)COC(C)=O)c1Cl,outcome,[1],inactive
same,max response,[2],-14.4%
same,max response,[3],0.636%
same,outcome,[4],inactive
Cc1nc([N+](=O)[O-])cn1-c1ccc([N+](=O)[O-])cc1,max response,[1],1.02%
same,max response,[2],0.842%
same,outcome,[3],inactive
same,max response,[4],5.55%
O=C(CCCCCCCCC#CI)Oc1ccccc1,max response,[1],1.88%
same,outcome,[2],inactive
same,outcome,[3],inactive
same,outcome,[4],inactive
NC(=O)COCCN1CCN(C(c2ccccc2)c2ccc(Cl)cc2)CC1 (configuration not stated),max response,[1],0.918%
same,max response,[2],1.14%
same,max response,[3],-16.4%
same,max response,[4],-17.1%
COC(=O)C1=C(C)NC(C)=C(C(=O)OCCc2ccc(N3CCN(C(c4ccccc4)c4ccccc4)CC3)cc2)C1c1cccc([N+](=O)[O-])c1 (configuration not stated),max response,[1],-8.49%
same,outcome,[3],inactive
O=C(NO)c1ccccc1,max response,[1],-19.7%
same,max response,[3],4.14%
same,max response,[4],-12.1%
Cc1ccc(Cl)c(OCC(O)CNC(C)(C)C)c1 (configuration not stated),outcome,[1],inactive
same,max response,[3],2.84%
C[C@H](CN1CCCC1)C(=O)c1ccc(C(F)(F)F)cc1,max response,[1],3.63%
same,max response,[2],-20.1%
same,max response,[4],4.58%
COC(=O)c1c(Cl)c(Cl)c(C(=O)OC)c(Cl)c1Cl,max response,[1],-7.84%
same,max response,[2],-21.7%
same,max response,[4],-7.26%
CN(C)CCOC(c1ccccc1)c1ccc(Br)cc1 (configuration not stated),max response,[1],-20.9%
same,max response,[3],1.11%
C/C=C(/C(=C/C)c1ccc(OC(C)=O)cc1)c1ccc(OC(C)=O)cc1,max response,[1],0.166%
same,outcome,[3],inactive
CC1CCCCN1CCCOC(=O)c1ccc(OC2CCCCC2)cc1 (configuration not stated),max response,[1],-16.2%
same,outcome,[3],inactive
Nc1ccc2cc3ccc(N)cc3nc2c1,Potency,[5],7.57 µM (active)
same,Potency,[1],7.5 µM (active)
same,Potency,[2],2.37 µM (active)
same,Potency,[3],3.76 µM (active)
CC(=O)OC/C=C(C)/C=C/C=C(C)/C=C/C1=C(C)CCCC1(C)C,max response,[1],0.956%
same,outcome,[3],inactive
COc1cc2nc(Cl)nc(N)c2cc1OC,outcome,[1],inactive
same,max response,[3],0.108%
Nc1c2ccccc2nc2ccccc12,Potency,[6],10 µM (active)
same,Potency,[7],7.08 µM (active)
same,Potency,[8],10 µM (active)
same,Potency,[9],8.91 µM (active)
same,Potency,[5],8.49 µM (active)
same,Potency,[1],8.41 µM (active)
same,Potency,[2],5.96 µM (active)
CO[C@@H]1[C@@H](OC)[C@H](C)[C@@](O)(CC(=O)O)O[C@H]1[C@H](C)[C@H]1O[C@@]2(CC[C@@](C)([C@H]3CC[C@@](C)([C@@H]4O[C@@H]([C@H]5O[C@](C)(O)[C@H](C)C[C@@H]5C)C[C@@H]4OC4C[C@H](OC)[C@@H](OC)[C@H](C)O4)O3)O2)C[C@H](O)[C@H]1C (some centres not stated),Potency,[1],0.944 µM (active)
same,Potency,[2],0.237 µM (active)
same,Potency,[4],16.4 µM (active)
CC(C)Cc1ccc(C(C)C(=O)OCc2ccccn2)cc1 (configuration not stated),max response,[1],-2.57%
same,outcome,[3],inactive
CCCC(=O)c1cc(O)c(O)cc1O,max response,[1],-22.6%
same,max response,[3],-3.56%
O=C(Nc1ccc(S(=O)(=O)N2CCOCC2)cc1)c1cc(Cl)ccc1NS(=O)(=O)c1ccc(Cl)s1,max response,[1],-9.47%
same,outcome,[2],inactive
same,max response,[4],-23.1%
CCCCCCCCCCCCCCCCCCNC(=O)OC1CCN(C(=O)OC[C@H](COC(=O)N(Cc2cccc[n+]2CC)C(=O)c2ccccc2OC)OC)CC1,Potency,[1],8.41 µM (active)
same,Potency,[2],7.5 µM (active)
same,Potency,[4],6.51 µM (active)
O=[N+]([O-])c1ccc(-c2nc(-c3ccc(F)cc3)c(-c3ccncc3)[nH]2)cc1,outcome,[1],inactive
same,max response,[3],-22.5%
CCCCCCCCCCCCCC[N+](C)(C)C,Potency,[10],inactive
same,Potency,[6],6.31 µM (active)
same,Potency,[7],4.47 µM (active)
same,Potency,[8],5.01 µM (active)
same,Potency,[9],5.62 µM (active)
same,Potency,[5],4.26 µM (active)
same,Potency,[1],7.5 µM (active)
same,Potency,[2],2.66 µM (active)
same,Potency,[3],5.96 µM (active)
same,Potency,[4],16.4 µM (active)
